Data: PubChem BioAssay
Activity calls are given as the source filed them. Unless noted, no rule for the calls is given here.

Columns and labels:
[1] = test system: XIP peptide (Xip251-270) binding; assay: small-molecule binders of XIP peptide, primary screen, biochemical, small-molecule microarray, fluorescence 635/667 nm, 0.1 µg/mL protein (AID 1182); conditions: fluorescent protein binding, 635 nm, higher = more signal, called active from +8 up or from −8 down
XIP peptide (Xip251-270) = assay: small-molecule binders of XIP peptide, primary screen, biochemical, small-molecule microarray, fluorescence 635/667 nm, 0.5 µg/mL protein (AID 1183); conditions: small-molecule microarray binding, fluorescence 635 nm; higher = more signal
[2] = Plasmodium falciparum growth inhibition, primary screen, strain 3D7, DAPI fluorescence, 100 nL (AID 1184);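 also: parasites grown inside human red blood cells in medium with human serum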; conditions: P. falciparum 3D7 growth, 3 d, higher = more signal
[3] = molecular target: Homeobox protein Hox-A13 (Mus musculus) (UniProt Q62424); assay: inhibitors of HoxA13-DNA binding, primary screen, biochemical, fluorescence polarization, labeled oligonucleotide (AID 1185); conditions: 15 min, higher = more signal, called active from +8 up or from −8 down
[4] = inhibitors of hydroxyurea-induced Chk1 phosphorylation, primary screen, imaging, HeLa, phospho-Chk1 antibody, percent positive cells (AID 1186); conditions: hydroxyurea-induced phospho-Chk1 immunofluorescence imaging, higher = more signal
[5] = inhibitors of hydroxyurea-induced Chk1 phosphorylation, primary screen, imaging, HeLa, phospho-Chk1 nuclear intensity (AID 1187); conditions: hydroxyurea-induced phospho-Chk1 immunofluorescence imaging, higher = more signal

Homeobox protein Hox-A13 (Mus musculus), sequence (Q62424 whole entry, looked up): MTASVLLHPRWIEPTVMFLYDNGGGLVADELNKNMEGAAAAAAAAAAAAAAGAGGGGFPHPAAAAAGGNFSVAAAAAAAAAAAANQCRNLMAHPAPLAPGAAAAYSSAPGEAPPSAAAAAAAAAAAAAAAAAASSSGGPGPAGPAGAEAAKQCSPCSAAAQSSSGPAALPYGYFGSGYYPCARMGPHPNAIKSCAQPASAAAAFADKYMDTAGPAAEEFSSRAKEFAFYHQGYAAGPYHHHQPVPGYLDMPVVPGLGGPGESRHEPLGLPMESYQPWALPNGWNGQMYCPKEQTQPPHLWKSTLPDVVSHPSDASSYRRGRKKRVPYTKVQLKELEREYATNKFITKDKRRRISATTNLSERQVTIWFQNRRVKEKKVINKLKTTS

| SMILES | composite z-score [1] | composite z-score (XIP peptide (Xip251-270)) | z-score [2] | z-score [3] | z-score [4] | z-score [5] |
| --- | --- | --- | --- | --- | --- | --- |
| COc1ccc([Si](C)(C)[C@H]2[C@H](CC(=O)N3Cc4ccccc4C[C@H]3CO)O[C@@]3(C(=O)N(c4ccccc4)c4ccccc43)[C@@H]2C)cc1 | 0.065 (inactive) | 0.765 | -2.01 | -5.4 (inactive) | -0.447 (inactive) | -0.786 (inactive) |
| COc1ccc(C(=O)Nc2ccc(CN3C(=O)[C@@]4(O[C@@H](CCn5cc(CCO)nn5)[C@H]([Si](C)(C)c5ccc(OC)cc5)[C@H]4C)c4ccccc43)cc2)cc1 | 1.04 (inactive) | 0.561 | -2.71 | -3.79 (inactive) | -0.989 (inactive) | -1.13 (inactive) |
| COC(=O)[C@@]1(Cc2ccccc2)[C@H]2c3cc(C(=O)N(C)C)n(CCO)c3C[C@H]2CN1C(=O)c1ccccc1 | 1.42 (inactive) | 0.182 | 1.1 | -3.87 (inactive) | 0.736 (inactive) | 0.491 (inactive) |
| CC(=O)c1ccc(C(O)C2C=CC3C(=O)N(c4ccccc4)C(=O)C3N2Nc2ccc(C(C)C)cc2)cc1 (centres undefined) | 0.248 (inactive) | 0.525 | -1.33 | -2.09 (inactive) | 0.0577 (inactive) | -0.371 (inactive) |
| COC(=O)[C@@]1(Cc2ccc(OC)cc2)[C@H]2c3cc(C(=O)N4CCCC4)n(CCn4cc([N+](=O)[O-])nc4C)c3C[C@H]2CN1C(=O)c1ccccc1 | 1.13 (inactive) | 0.359 | -1.73 | -2.67 (inactive) | 1.65 (inactive) | 1.22 (inactive) |
| CC1CC/C=C\[C@H]2OC34C=CCN(c5ccc6ccccc6c5)C(=O)[C@H]3N(C(C)CO)C(=O)[C@@H]4C2C(=O)O1 (some centres undefined) | -0.0371 (inactive) | -0.691 | -0.338 | -4.97 (inactive) | 0.0352 (inactive) | -0.228 (inactive) |
| O=C(NCCN1CCOCC1)[C@@H]1c2ccccc2C(=O)N(Cc2ccccc2C(F)(F)F)[C@H]1c1ccc(CO)cc1 | 0.3 (inactive) | 0.777 | -1.16 | -3.55 (inactive) | 0.126 (inactive) | 0.371 (inactive) |
| C=CCC(OC(C)=O)[C@@H]1[C@@H](N(Cc2cccc3ccccc23)C(=O)Cc2ccc(OC)cc2)c2cc(OCCCO)ccc2N1C(=O)Cc1ccc2ccccc2c1 (some centres undefined) | -0.559 (inactive) | 0.296 | -1.91 | -2.41 (inactive) | 0.42 (inactive) | 0.512 (inactive) |
| COc1ccc([Si](C)(C)[C@@H]2[C@@H](CC(=O)N(CCO)Cc3ccccc3)O[C@]3(C(=O)N(Cc4ccc(I)cc4)c4ccccc43)[C@H]2C)cc1 | 1.59 (inactive) | 0.256 | -2.2 | -2.17 (inactive) | -0.168 (inactive) | -0.299 (inactive) |
| C=C(COC)C(=O)CC[C@@H](OC(C)=O)c1ccccc1OCCO | 0.0063 (inactive) | 0.522 | -2.06 | -5.01 (inactive) | 0.374 (inactive) | 0.77 (inactive) |
| C=CCOC(=O)[C@H]1[C@@H]2C(=O)O[C@@H](c3ccccc3)[C@@H](c3ccccc3)N2[C@@H](c2ccc(OCCOC(=O)[C@H]3C[C@H]4C(=O)N[C@@H](CC(C)C)C(=O)N4[C@H]3c3ccc(O)cc3)cc2)[C@]12C(=O)Nc1ccccc12 | 0.386 (inactive) | 0.818 | -1.49 | 0.832 (inactive) | 0.109 (inactive) | -0.0249 (inactive) |
| COC(=O)[C@H](Cc1ccccc1)N1CC2=CCCC=C[C@@H]2[C@H]1[C@H](O)Cc1ccccc1 | 0.444 (inactive) | -0.221 | -0.926 | -6.25 (inactive) | -0.359 (inactive) | -0.685 (inactive) |
| C=CCOC(=O)[C@H]1[C@@H]2C(=O)O[C@@H](c3ccccc3)[C@@H](c3ccccc3)N2[C@@H](c2ccc(OCCOC(=O)[C@@H]3C[C@@H]4C(=O)N[C@@H](CCCCNC(C)=O)C(=O)N4[C@@H]3c3cccc(OCCO)c3)cc2)[C@]12C(=O)Nc1ccccc12 | 0.785 (inactive) | 0.824 | -1.55 | -0.0913 (inactive) | 0.321 (inactive) | 0.0173 (inactive) |
| CCCCCC1=C2CNC(CC(C)C)(C(=O)OC)C=C2C(C)C1=O (centres undefined) | 0.814 (inactive) | 0.176 | -0.282 | -8.08 (active) | 1.32 (inactive) | 0.856 (inactive) |
| C=C(CCCC)/C(=C/C[C@H](OC(=O)c1ccncc1)c1ccc(OCCO)cc1)c1cnc2ccccc2c1 | 1.51 (inactive) | 0.754 | -2.94 | -2.83 (inactive) | -0.658 (inactive) | -0.869 (inactive) |
| CCCCN1CC=CC23O[C@@H]4/C=C\CCCOC(=O)C4[C@H]2C(=O)N(C(CO)C(C)C)[C@@H]3C1=O (some centres undefined) | 1.4 (inactive) | -0.492 | 1.18 | -5.81 (inactive) | 0.458 (inactive) | 0.188 (inactive) |
| CCCN1C(=O)[C@@]2(c3ccc([N+](=O)[O-])cc3)CC(=O)N(CC34CC5CC(CC(C5)C3)C4)[C@@H]2c2ccc(CO)cc21 | -0.349 (inactive) | 0.483 | 0.877 | -1.71 (inactive) | 0.177 (inactive) | -0.16 (inactive) |

| SMILES | composite z-score [1] | composite z-score (XIP peptide (Xip251-270)) | z-score [2] | z-score [3] | z-score [4] | z-score [5] |
| --- | --- | --- | --- | --- | --- | --- |
| NC(=O)N1C(=O)C2C(C1=O)C1C=C(CCCO)C2C(C2CC2)N1Cc1sc2ccccc2c1Cl (centres undefined) | 0.632 (inactive) | 0.692 | -0.672 | -4.04 (inactive) | -0.273 (inactive) | -0.171 (inactive) |
| COC(=O)[C@@]1(Cc2ccc(F)cc2)[C@H]2c3cc(C(=O)N4CCCC4)n(CCc4ccccn4)c3C[C@H]2CN1C(=O)c1ccccc1 | 0.405 (inactive) | -0.189 | -1.31 | -4.83 (inactive) | 0.227 (inactive) | 0.247 (inactive) |
| COc1ccc(NN2C(C(O)c3ccc(I)cc3)C=CC3C(=O)N(C4CCCCC4)C(=O)C32)cc1 (centres undefined) | 1.63 (inactive) | 0.618 | -0.684 | -3.31 (inactive) | 0.0831 (inactive) | -0.481 (inactive) |
| C=CC[C@@]12N=C(c3ccc(OCCCO)cc3)O[C@@H]1c1ccccc1N(CCC)C2=O | 2.48 (inactive) | 0.759 | -2.25 | -4.8 (inactive) | 0.291 (inactive) | 0.58 (inactive) |
| COC(=O)C(CC#Cc1ccc2c(c1)[C@]1(C(=O)N2)[C@H](c2ccc(OCCO)cc2)N2[C@H](c3ccccc3)[C@H](c3ccccc3)OC(=O)[C@H]2[C@@H]1C(=O)N1CCCCCCC1)C(=O)OC | 2.15 (inactive) | 0.812 | -2.24 | -14.6 (active) | -0.224 (inactive) | -0.197 (inactive) |
| Cc1ccc(S[C@]2(C(=O)NCc3ccccc3)CC(=O)N(Cc3ccccc3C(F)(F)F)[C@@H]2c2ccc(CO)cc2)cc1 | 0.903 (inactive) | 0.599 | 0.78 | 0.0133 (inactive) | -0.51 (inactive) | -0.393 (inactive) |
| COC(=O)[C@@]1(Cc2ccc(F)cc2)[C@H]2c3cc(C(=O)N4CCCC4)n(Cc4ccccn4)c3C[C@H]2CN1C(=O)c1ccccc1 | 0.224 (inactive) | 0.769 | -1.68 | -4.98 (inactive) | 0.0348 (inactive) | -0.0643 (inactive) |
| COC(=O)[C@]1(Cc2ccccc2)N=C(c2ccc(OCCCO)cc2)O[C@@H]1c1ccccc1CN=[N+]=[N-] | 0.506 (inactive) | 0.753 | -2.47 | -1.89 (inactive) | -0.623 (inactive) | -0.631 (inactive) |
| O=C1C[C@@](C(=O)O)(c2ccc([N+](=O)[O-])cc2)[C@@H](c2ccc(CO)cc2)N1C1CCCCC1 | 0.803 (inactive) | 0.73 | -1.13 | -4.33 (inactive) | -0.119 (inactive) | 0.0584 (inactive) |
| Cc1ccc(S[C@]2(C(=O)NCCCN(C)C)CC(=O)N(Cc3ccccc3C(F)(F)F)[C@@H]2c2ccc(CO)cc2I)cc1 | 0.223 (inactive) | 0.82 | 0.306 | -2.71 (inactive) | 0.0909 (inactive) | 0.675 (inactive) |
| COc1ccc(C(=O)Nc2cccc(CN3C(=O)[C@]4(O[C@H](CC(=O)N5Cc6ccccc6C[C@H]5CO)[C@@H]([Si](C)(C)c5ccc(OC)cc5)[C@@H]4C)c4ccccc43)c2)cc1 | -0.335 (inactive) | 0.697 | -2.94 | -2.35 (inactive) | 1.01 (inactive) | 0.835 (inactive) |
| CN(C)CCCC[C@@H]1NC(=O)[C@@H]2C[C@H](C(=O)NCCCCCN)[C@H](c3cccc(OCCO)c3)N2C1=O | 1.14 (inactive) | 0.898 | -0.0568 | -1.29 (inactive) | -0.523 (inactive) | 0.0431 (inactive) |
| COCCOC(=O)N1C(=O)[C@@]2(c3cc(C#CCCO)ccc31)[C@H](C(N)=O)[C@H]1C(=O)O[C@H](c3ccccc3)[C@H](c3ccccc3)N1[C@@H]2c1ccccc1OCCO | 1.47 (inactive) | 0.832 | -1.31 | -3.88 (inactive) | 0.0461 (inactive) | -0.303 (inactive) |
| CC1CC/C=C\[C@H]2OC34C=CCN(Cc5ccccc5)C(=O)[C@H]3N(CCCCCCO)C(=O)[C@@H]4C2C(=O)O1 (some centres undefined) | 1.32 (inactive) | -0.367 | -0.147 | -5.85 (inactive) | 0.0339 (inactive) | 0.0311 (inactive) |
| C[N+](C)(C)CCCC[C@@H]1NC(=O)[C@H]2C[C@@H](C(=O)NCCCCCNC(=O)CS)[C@@H](c3cccc(OCCO)c3)N2C1=O | 0.649 (inactive) | -0.203 | -0.222 | -2.8 (inactive) | 0.0911 (inactive) | 0.164 (inactive) |
| CC(C)[Si](C#CCCc1ccccc1)(O[C@H](c1ccccc1)c1cn(Cc2ccccc2)nn1)C(C)C | -0.0657 (inactive) | 0.574 | -0.374 | -1.64 (inactive) | -1.18 (inactive) | -1.16 (inactive) |
| O=C1O[C@@H](c2ccccc2)[C@@H](c2ccccc2)N2[C@@H](c3ccc(OCCO)cc3)[C@]3(C(=O)Nc4ccc(C#CCCO)cc43)[C@@H](C(=O)O)[C@H]12 | 0.901 (inactive) | 0.443 | 0.612 | -5.86 (inactive) | -0.368 (inactive) | -0.451 (inactive) |
